# Measurements taken from PubChem BioAssay AID504848 (National Center for Advancing Translational Sciences (NCATS), 2011).
# Screen size: about 2,300 compounds; about 1,400 (61%) were called active. Inconclusive results (about 29%) are left out. Calls come from the whole dose curve; as a rule, active = well fitted inhibition curve with a large enough effect; inconclusive = small, poorly fitted or top-dose-only effect, or effect the other way; inactive = no such curve, though single readings can be large or run the other way. So high a share suggests a set chosen from earlier hits. The list shows a part of the results.
# Assay: Confirmation screen for delayed death inhibitors of the malarial parasite plastid, 96 hour incubation; note: nearly all actives have a fitted effect of over 60% in size
# Details: P. falciparum luciferase growth in erythrocytes; series mostly up to 28.7 µM
# Summary of the method: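 Two-generation (96 h, 37 C) exposure of P. falciparum carrying an integrated firefly luciferase reporter in erythrocytes, 0.1% parasitemia and 2% hematocrit final, Albumax-supplemented RPMI. Luminescence decrease measures growth inhibition.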
# Potency is the fitted concentration of half-maximal effect.
row,Compound,Potency
1,COc1cc2cc(CN(CCc3ccccc3C)C(=S)NCCCN3CCOCC3)c(=O)[nH]c2cc1OC,4.47 µM (active)
2,CC1CCC(NC(=O)CN(C)S(=O)(=O)c2ccc3c(c2)c(=O)n(C)c(=O)n3C)CC1 (stereo not drawn),3.98 µM (active)
3,COc1cccc(CNc2cc(C)ccn2)c1O,7.94 µM (active)
4,O=C(CCl)Nc1c2c(nn1-c1ccccc1)CSC2,2.24 µM (active)
5,O=C(c1ccc(S(=O)(=O)Cc2cc(F)ccc2F)c([N+](=O)[O-])c1)N1CCCC1,7.94 µM (active)
6,CCOC(=O)N1CCN(CC(=O)c2ccc(O)cc2O)CC1,17.8 µM (active)
7,COc1ccc(C(=O)/C=C/c2ccc(OC)c(O)c2)c(F)c1,11.2 µM (active)
8,S=C(Nc1ccccc1Cl)N(Cc1ccccc1)Cc1cccnc1,11.2 µM (active)
9,CCN1C/C(=C/c2ccc(OC)c(O)c2)C(=O)/C(=C/c2ccc(OC)c(O)c2)C1,14.1 µM (active)
10,Cc1cc(NC(=O)CN2C(=O)NC(c3ccccc3)(c3ccc(C)c(C)c3)C2=O)no1 (stereo not drawn),11.2 µM (active)
11,CCN(CC(=O)Nc1ccc(S(=O)(=O)N2CCOCC2)cc1)Cc1ccccc1,10 µM (active)
12,O[C@@H]1[C@@H](O)C=C2CCN3Cc4cc5c(cc4[C@H]1C23)OCO5 (stereo partly drawn),1.58 µM (active)
13,O=C(CCl)c1ccc2c(c1)CCN2C(=O)C1CCCCC1,11.2 µM (active)
14,Cc1cccc(C)c1N1CCN(C(=O)c2ccc3c(c2)OCO3)CC1,12.6 µM (active)
15,CC(CN1CCC(n2nccc2NC(=O)c2ccccc2Cl)CC1)c1ccccc1 (stereo not drawn),10 µM (active)
16,O=C(c1cc(COc2cccc(C(F)(F)F)c2)on1)N1CCC(Oc2cccnc2)CC1,14.1 µM (active)
17,Fc1ccc(Nc2nc(N3CCOCC3)nc(N3CCOCC3)n2)cc1,12.6 µM (active)
18,COc1cccc(NC(=O)c2ccc3c(c2)C(=O)N(CC2CCCO2)C3=O)c1 (stereo not drawn),inactive
19,CS(=O)(=O)c1ccc(-c2nnc(NC(=O)c3ccc(S(=O)(=O)N4CCCC4)cc3)o2)cc1,15.8 µM (active)
20,CCOC(=O)C(=Cc1ccccc1OC)C(=O)OCC,12.6 µM (active)
21,CCCc1cc(=O)oc2cc(OC(C)C(=O)NCc3ccccn3)c(Cl)cc12 (stereo not drawn),15.8 µM (active)
22,Cc1nn(-c2ccccc2)c(C)c1NC(=O)COC(=O)[C@@H](NC(=O)c1ccccc1)C(C)C,inactive
23,Fc1ccc2nc(Nc3nc4c(F)cc(F)cc4s3)sc2c1,10 µM (active)
24,CC(C)(C)c1ccc(C(O)CCCN2CCC(C(O)(c3ccccc3)c3ccccc3)CC2)cc1 (stereo not drawn),11.2 µM (active)

row,Compound,Potency
1,COc1ccc(-c2cc(C(=O)N/N=C/c3ccc4c(c3)OCO4)c3ccccc3n2)c(OC)c1,11.2 µM (active)
2,CC1=Nc2cc(C(=O)N3CCCC3)ccc2Sc2ccc(C)cc21,0.891 µM (active)
3,O=C(CSc1nnc(-c2ccco2)o1)N1c2ccccc2CCc2ccccc21,7.94 µM (active)
4,O=C(C#Cc1ccccc1)Nc1ccccc1F,12.6 µM (active)
5,Clc1ccccc1Cn1c(/C=C/c2ccco2)nc2ccccc21,11.2 µM (active)
6,C#CCn1c(S(=O)(=O)Cc2ccc(C)cc2)nc(-c2ccccc2)c1-c1ccccc1,12.6 µM (active)
7,COCCNC(=O)CCCCCN1C(=O)CCC1=O,inactive
8,CC(C)C1C(=O)CC(c2ccccc2)NC1c1ccccc1 (stereo not drawn),15.8 µM (active)
9,Cc1ccc(CCNC(=O)C2CCN(S(=O)(=O)c3ccc4c(c3)NC(=O)CO4)CC2)cc1,10 µM (active)
10,CC(C)=N/N=C1/NC(=O)C(Cc2ccccc2)S1 (stereo not drawn),7.94 µM (active)
11,CCOc1ccc(/C=N/OCC(=O)Nc2ccc(OCc3ccccc3)cc2)cc1OC,3.55 µM (active)
12,O=C(CN1CCOCC1)NNc1c2ccccc2nc2ccccc12,12.6 µM (active)
13,CC[C@H]1OC(=O)[C@H](C)[C@@H](O[C@H]2C[C@@](C)(OC)[C@@H](O)[C@H](C)O2)C(C)[C@@H](O[C@@H]2O[C@H](C)C[C@H](N(C)C)[C@@H]2O)[C@](C)(OC)C[C@@H](C)C(=O)[C@H](C)[C@@H](O)[C@]1(C)O (stereo partly drawn),2.82 µM (active)
14,O=C(/C=C/Sc1ncn[nH]1)c1ccc(Cl)cc1,12.6 µM (active)
15,C/C(CC(=O)NC1CCCCC1)=N\NC(=O)COc1ccc(C)cc1Br,15.8 µM (active)
16,CC(=O)N1CCc2cc(S(=O)(=O)N3CC(C)CC(C)C3)ccc21 (stereo not drawn),8.91 µM (active)
17,CC(=O)Nc1ccc(NC(=O)c2ccc(C3SCC(=O)N3CCc3ccccc3)cc2)cc1 (stereo not drawn),12.6 µM (active)
18,CCc1nn2c(=O)cc(COc3cccc(NC(=O)c4ccco4)c3)nc2s1,10 µM (active)
19,CCOc1ccc(NC(=O)C[n+]2ccc(N(C)C)cc2)cc1,0.501 µM (active)
20,O=C1C(=O)c2ccccc2C(O)=C1C1CCC(c2ccc(Cl)cc2)CC1 (stereo not drawn),0.0158 µM (active)
21,COc1ccccc1N1CCN(C2CCCN(Cc3ccc(Cl)cc3)C2)CC1 (stereo not drawn),2.51 µM (active)
22,Cc1nn(Cc2c(Cl)cccc2Cl)c(C)c1NC(=O)c1cc(C(C)C)on1,inactive
23,COc1ccc(NC(=S)N(CCCN2CCCCCC2)Cc2cccs2)cc1,11.2 µM (active)
24,Fc1ccccc1N1CCN(c2ncnc3[nH]ncc23)CC1,inactive

row,Compound,Potency
1,CN(CCNC(=O)C1CCC(=O)N(Cc2cccc(F)c2)C1)CCc1ccccc1 (stereo not drawn),7.08 µM (active)
2,Cc1ccc(/C=C/c2ccc(N(C)C)cc2)[n+](C)c1,0.501 µM (active)
3,COc1ccc(/C=C2\CCc3ccccc3C2=O)cc1CN1CCOCC1,15.8 µM (active)
4,Cc1c(C)n2c(SCC(=O)Nc3ccc4c(c3)OCCO4)nnc2[nH]c1=O,1.58 µM (active)
5,CCc1c(C(=O)NC2CCCc3ccccc32)[nH]c(C)c1C(C)=O (stereo not drawn),inactive
6,CC1CCCC(NC(=O)c2cc(-c3ccncc3)nc3ccccc23)C1C (stereo not drawn),11.2 µM (active)
7,COc1ccc(N(CC(=O)NCCSCc2ccc(C)cc2)S(=O)(=O)c2ccccc2)cc1,12.6 µM (active)
8,CC(C)CN1C2CCCC1CC(NC(=S)NCc1ccco1)C2 (stereo not drawn),10 µM (active)
9,Cn1nnnc1Sc1ncnc2scc(-c3cccs3)c12,8.91 µM (active)
10,C=CCNC(=O)c1onc(CSc2cccc(Cl)c2)c1C(=O)O,inactive
11,COc1ccc(-n2c(=O)/c(=C\c3cccs3)s/c2=C(/C#N)C(=O)N2CCN(C)CC2)cc1,inactive
12,COc1cc(-c2ccc(NC(=O)NC3CC3)c(OC)c2)ccc1NC(=O)NC1CC1,11.2 µM (active)
13,O=C(COc1ccccc1)Nc1nnc(-c2ccc(F)cc2)o1,inactive
14,Cc1c(C(=O)C(=O)N2CCCc3ccccc32)c2ccccc2n1C,12.6 µM (active)
15,C#Cc1ccc(CN2CCN(CCCc3ccccc3)C(CCO)C2)cc1 (stereo not drawn),7.08 µM (active)
16,CC(C)CC1c2[nH]c3ccccc3c2CCN1CCCn1cccn1 (stereo not drawn),8.91 µM (active)
17,CCOC(=O)c1c(C)[nH]c(C(=O)Nc2cc(OCC)c(N3CCOCC3)cc2OCC)c1C,2.51 µM (active)
18,CSc1nnc(C)c(=O)[nH]1,inactive
19,O=c1cc(CSc2ccc(Cl)cc2)nc(-c2ccccn2)[nH]1,3.16 µM (active)
20,NC(=O)CC(NC(=O)Cc1ccc(Br)cc1)c1ccc(NC2CC3CCC2C3)c([N+](=O)[O-])c1 (stereo not drawn),12.6 µM (active)
21,Cc1ccc(C(=O)NC2CCCC2)cc1S(=O)(=O)N1CCCCC1,8.91 µM (active)
22,O=C(c1cc(COc2ccc(F)cc2Cl)on1)N1CCN(C2CCCCC2)C(=O)C1,11.2 µM (active)
23,COc1ccccc1C1CCCN1Cc1nc(-c2ccc(C)s2)oc1C (stereo not drawn),14.1 µM (active)
24,COC(=O)c1cn(C)c2ccc(S(=O)(=O)N3CCCC3)cc2c1=O,inactive

row,Compound,Potency
1,Cc1ccc(NC2CCCN(C(=O)CSc3ccncc3)C2)cc1C (stereo not drawn),12.6 µM (active)
2,CCCCCCCn1c(=O)c(C(=O)OC)c(N)c2ccccc21,6.31 µM (active)
3,COc1ccc(NC(=O)NC2CCCc3ccccc32)c(OC)c1 (stereo not drawn),6.31 µM (active)
4,C#CC[N+]1(CC#Cc2ccc(C#CC[N+]3(CC#C)CCOCC3)cc2)CCOCC1,5.62 µM (active)
5,Nc1c(C(=O)CSc2nc3ccccc3o2)c(=O)[nH]c(=O)n1C1CC1,12.6 µM (active)
6,N#C/C(=C\c1c(Oc2ccccc2Cl)nc2ccccn2c1=O)C(=O)NC1CCS(=O)(=O)C1 (stereo not drawn),12.6 µM (active)
7,O=C(Nc1ccc(C2=NCCN2)cc1)c1ccc(C(=O)Nc2ccc(C3=NCCN3)cc2)c(Cl)c1,0.0708 µM (active)
8,CCOC(=O)c1c(NC(=S)N2CCCCC2)sc2c1CCN(C(=O)OCC)C2,3.98 µM (active)
9,CCCCCCn1c(SCCC)nc2c1c(=O)[nH]c(=O)n2C,14.1 µM (active)
10,Cc1ccc(OCCn2cc(C(=S)N3CCCC3)c3ccccc32)cc1C,14.1 µM (active)
11,Cc1onc(-c2c(F)cccc2Cl)c1-c1nnc(-c2ccc(C(F)(F)F)cc2)o1,6.31 µM (active)
12,C=C1c2c(Cl)ccc(O)c2C(O)=C2C(=O)[C@@]3(O)C(O)=C(C(N)=O)C(=O)[C@@H](N(C)C)[C@@H]3[C@@H](O)[C@H]12,2 µM (active)
13,CCCC(=O)NC(c1ccccc1)c1c(O)ccc2ccccc12 (stereo not drawn),4.47 µM (active)
14,O=C(C1CCC(=O)N1Cc1ccccc1Cl)N1CCN(c2cccc(Cl)c2)CC1 (stereo not drawn),11.2 µM (active)
15,COc1ccc(CCNC(=O)c2cc3c(=O)n4cccc(C)c4nc3n(Cc3ccco3)c2=N)cc1OC,11.2 µM (active)
16,CSc1ccccc1OCc1cc(C(=O)NCCCn2nc(C)cc2C)no1,12.6 µM (active)
17,CCOC(=O)/C=C/C(=O)Nc1ccc(S(=O)(=O)N(C)c2ccccc2)cc1,10 µM (active)
18,COc1cc(NC(=O)C2CCN(S(=O)(=O)c3ccc(N4CCCC4=O)cc3)CC2)cc(OC)c1,5.01 µM (active)
19,COc1cc2c(cc1OC)-c1cc(N3CCc4ccccc43)nc(=O)n1CC2,5.01 µM (active)
20,O=C(CCCN1C(=O)/C(=C\c2cccs2)SC1=S)Nc1ccc(O)cc1,3.98 µM (active)
21,COc1cc(OC)c(OC)cc1CN1CCN(C(=O)c2cccc3ccccc23)CC1,10 µM (active)
